MITF TRPM1 inh – inhibitors of MITF-dependent TRPM1 promoter reporter, primary screen, cell-based, SK-MEL-5, single point, luciferase. SK-MEL-5 TRPM1 promoter luciferase, 24 h. inhibition, % at 12.5 µM. actives 0.83% (n = 330,000). AID 488899, 2010;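 active = mean inhibition across replicates of 60% or more, whatever share of single replicates reaches that level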
ABHD5-PLIN5 inh – ABHD5-PLIN5 interaction inhibitors, primary screen, cell lysate, split luciferase complementation, luminescence | Perilipin-5 (Homo sapiens) + 1-acylglycerol-3-phosphate O-acyltransferase ABHD5 (Homo … | Split G. princeps luciferase complementation, 4 h | inhibition, % at 4 µM | actives 0.78% (n = 360,000) | AID 602281, 2012;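 active = inhibition above the mean inhibition across every tested compound plus 3 SD, cut at about 22% in these data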
KKLEB tox – cytotoxicity in KKLEB CF airway cells, primary screen, cytotoxicity control for CF NF-kB inhibitor project, cell-based, uHTS, fluorescence assay plates. KKLEB CF airway cells viability, ATPlite luminescence, overnight; hits give low values; cells stimulated with P. aeruginosa culture filtrate. activity change (cytotoxicity), % at 5 µM. actives 0.36% (n = 360,000);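 active = corrected activity change at or below -50% at 5 µM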
Peg3 prom inh – Peg3 promoter-driven luciferase inhibitors, primary screen, cell-based, HeLa, luciferase luminescence; HeLa PEG-Prom luciferase reporter, overnight; inhibition, % at 20 µM; actives 1.7% (n = 360,000); AID 588405, 2011;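 active = inhibition of at least 50% at 20 µM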
CF NFkB inh – inhibitors of PAF-induced NF-kB signaling, primary screen, cell-based, GFP fluorescence, uHTS; KKLEB NF-kB-GFP reporter, GFP fluorescence overnight; inhibition, % at 5 µM; actives 0.86% (n = 360,000); AID 588850, 2011;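 active = at least 50% inhibition at 5 µM, scaled per plate between neutral and stimulator controls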;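 note: PAF is a Pseudomonas aeruginosa culture filtrate used as stimulus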
HIF-2a inh – HIF-2a reporter inhibitors, primary screen, luminescence, 786-0 RCC cells | 786-0 RCC cells HIF-2a reporter, luciferase luminescence, overnight | inhibition, % at 18.8 µM | actives 0.72% (n = 360,000) | AID 624352, 2012;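 active = inhibition of the luminescence signal of 40% or more relative to plate controls, in a single-dose primary screen at 18.75 µM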
Mdm2 MdmX conf – retested Mdm2-MdmX interaction blockers, confirmation, cell-based, luminescence, single concentration, set 2; shares compounds with HIF-2a inh; SaOS-2 split-luciferase Mdm2/MdmX complementation; actives 99% (n = 740); inhibition, % at 8 µM; AID 504601, 2011;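 active = mean inhibition of the luminescence signal across two replicates at or above 26 percent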
Target sequence (O15151 whole entry, looked up): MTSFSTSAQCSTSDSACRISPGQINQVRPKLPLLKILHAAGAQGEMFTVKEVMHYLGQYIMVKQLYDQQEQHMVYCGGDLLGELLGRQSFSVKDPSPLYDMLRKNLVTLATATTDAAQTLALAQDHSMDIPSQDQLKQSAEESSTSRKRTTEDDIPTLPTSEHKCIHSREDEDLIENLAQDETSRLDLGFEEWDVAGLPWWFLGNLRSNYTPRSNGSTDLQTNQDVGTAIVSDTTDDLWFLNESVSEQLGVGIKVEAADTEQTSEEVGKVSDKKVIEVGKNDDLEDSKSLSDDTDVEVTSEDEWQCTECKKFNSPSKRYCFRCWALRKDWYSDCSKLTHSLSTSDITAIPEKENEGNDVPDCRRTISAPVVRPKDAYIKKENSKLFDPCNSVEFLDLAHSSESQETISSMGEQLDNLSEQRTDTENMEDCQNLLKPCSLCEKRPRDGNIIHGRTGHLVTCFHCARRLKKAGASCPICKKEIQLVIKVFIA
Target sequence (Q00987 whole entry, looked up): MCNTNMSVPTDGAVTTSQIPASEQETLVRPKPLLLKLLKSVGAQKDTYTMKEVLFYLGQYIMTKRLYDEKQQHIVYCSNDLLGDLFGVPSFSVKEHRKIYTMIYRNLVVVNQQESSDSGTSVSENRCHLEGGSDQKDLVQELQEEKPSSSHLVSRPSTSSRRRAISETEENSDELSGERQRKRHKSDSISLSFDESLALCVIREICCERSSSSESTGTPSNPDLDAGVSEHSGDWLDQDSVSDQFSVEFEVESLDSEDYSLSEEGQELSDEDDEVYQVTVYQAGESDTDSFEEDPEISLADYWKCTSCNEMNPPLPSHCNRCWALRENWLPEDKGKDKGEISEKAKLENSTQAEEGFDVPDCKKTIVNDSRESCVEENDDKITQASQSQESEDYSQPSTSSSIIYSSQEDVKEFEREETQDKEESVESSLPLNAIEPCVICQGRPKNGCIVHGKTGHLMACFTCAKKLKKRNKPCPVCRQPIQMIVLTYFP
HIF-2a inh conf – HIF-2a reporter inhibitor retest, confirmation, luminescence, 786-0 RCC cells; shares compounds with HIF-2a inh; HIF-2a luciferase reporter luminescence, overnight; inhibition, % at 18.8 µM; actives 56% (n = 1,800); AID 651580, 2012;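 active = mean inhibition across four replicates of at least 40 percent at the single tested concentration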
HIF-1a counter – HIF-1a luciferase reporter signal reduction – MiaPaCa-2 cells, single concentration, counter-screen for HIF-2a inhibitor project, confirmation; shares compounds with HIF-2a inh; actives 72% (n = 1,800); AID 651589, 2012; inhibition, % at 18.8 µM; MiaPaCa-2 HIF-1a luciferase reporter, desferoxamine, overnight;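 active = mean inhibition of the reporter signal across four replicates at the single tested dose of 50% or more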
Hits are given with their value; . = inactive; / = not tested or not shown. In the library only some 3% were active in any assay of this set; here they are far more common.

SMILES | MITF TRPM1 inh | ABHD5-PLIN5 inh | KKLEB tox | Peg3 prom inh | CF NFkB inh | HIF-2a inh | Mdm2 MdmX conf | HIF-2a inh conf | HIF-1a counter
Cc1cccc(C(=O)NNC(=O)C2CCN(C(=O)OC(C)(C)C)CC2)c1 | . | . | . | . | . | . | / | / | /
CCOc1ccccc1C(=O)Nc1ccc2nc(N3CCN(c4ncccn4)CC3)cc(C)c2c1 | / | / | / | / | / | / | 98.0 | / | /
O=C(COc1ncnc2scc(-c3ccc(F)cc3)c12)NCc1ccco1 | . | . | . | . | . | . | / | / | /
O=C(Cn1ncc(Cl)c(Cl)c1=O)c1ccc(Cl)cc1 | 80 | . | . | 108 | . | 96 | / | . | 106
O=C(CCl)Nc1cc(SCC(O)CO)cc([N+](=O)[O-])c1 (stereo not given) | 89 | . | -93 | 106 | 96 | 86 | / | 88 | 107
CCCc1cc(=O)n2[nH]c(NC(=O)c3ccco3)nc2n1 | . | . | . | . | . | . | / | / | /
FC(F)(F)c1nnc(-c2ccccc2)nc1Sc1ccc(Cl)cc1 | . | . | . | 74 | . | 62 | / | 48 | 91
Cn1nnnc1Sc1ncnc2scc(-c3ccc(Br)cc3)c12 | 94 | . | -92 | 103 | 86 | 93 | 103 | 100 | 106
NNC(=O)c1ccc(N2CCc3ccccc32)c([N+](=O)[O-])c1 | . | . | . | . | . | . | / | / | /
Cc1ccc(NC(=O)CN(C)C(=O)Cc2ccc(Cl)c(Cl)c2)cc1 | . | . | . | . | . | . | / | / | /
COc1ccccc1NC(=O)c1nc(S(=O)(=O)Cc2ccccc2)ncc1Cl | 91 | . | -85 | 105 | 83 | 89 | 101 | 83 | 104
C=CC(C)(C)c1c(O)c(CC=C(C)C)c(O)c2c(=O)c3ccc(O)c(O)c3oc12 | / | . | . | 61.0 | 54.3 | . | 97.2 | / | /
O=C(N/N=C/c1c(O)ccc2ccccc12)c1ccc(Br)o1 | . | . | . | . | . | . | 90.2 | / | /
CC(C)(C)c1ccc(/C=C/C(=O)NCCCN2CCOCC2)cc1 | . | . | . | . | . | 48 | / | . | .
Cc1cccc(-c2nnc(SCCC(=O)N3CCOCC3)o2)c1 | . | . | . | . | . | 49 | / | 53 | .
O=[N+]([O-])c1ccc(NC(=S)NCCc2ccc(Cl)cc2)cc1 | . | . | . | . | . | . | 97 | / | /
COc1cc(NC(=O)CCc2nnc3ccc(NCc4ccco4)nn23)cc(OC)c1 | . | . | . | . | . | . | / | / | /
CCOc1ccc(/C=C/C(=O)Nc2ccc(C(N)=O)cc2)cc1OC | . | . | . | . | . | . | / | / | /
O=C(/C=C\c1ccccc1)Nc1ccc(NC(=O)c2ccco2)cc1 | . | . | . | . | . | . | / | / | /
O=C(Nc1sc2c(c1C(=O)O)CCC2)c1ccccc1Cl | . | . | . | . | . | 68 | / | 97 | .
FC(F)(F)c1cc(-c2ccco2)nc(-n2cnc3ccccc32)n1 | . | . | . | . | . | . | / | / | /
CC1CC2(C)Oc3ccccc3CC2C(C)C1CNCCCN(C)C (stereo not given) | 97.2 | . | . | 106.7 | . | 84.0 | 101.5 | . | 105.2
CCS(=O)(=O)c1nc(S(=O)(=O)c2ccc(C)cc2)c(N2CCN(C)CC2)s1 | . | . | . | . | . | . | / | / | /
CCOc1cccc(/C=N/Nc2ccc(S(=O)(=O)N(CC)CC)cn2)c1O | . | . | . | . | . | . | 91 | / | /
COc1cccc(CNC(=O)c2cc3oc4ccccc4c3n2C)c1OC | . | . | . | . | . | . | 100 | / | /
SMILES | MITF TRPM1 inh | ABHD5-PLIN5 inh | KKLEB tox | Peg3 prom inh | CF NFkB inh | HIF-2a inh | Mdm2 MdmX conf | HIF-2a inh conf | HIF-1a counter
Cc1nnc(SCC(=O)NC23CC4CC(CC(C4)C2)C3)n(N)c1=O | . | . | . | . | . | 68.1 | / | . | .
Cc1c(C(=O)N/N=C/c2c(O)ccc3ccccc23)nnn1-c1nonc1N | . | . | . | . | . | . | 92.0 | / | /
CN(Cc1nccs1)C(=O)C1CCC(=O)N(CCCc2ccccc2)C1 (stereo not given) | . | . | . | . | . | . | / | / | /
CN(C)CC(CCC(CN(C)C)C(O)(c1ccccc1)c1ccccc1)C(O)(c1ccccc1)c1ccccc1 (stereo not given) | / | / | / | / | / | / | 103.5 | / | /
Cc1ccccc1N(Cc1cc(=O)[nH]c2ccccc12)C(=O)CCl | . | . | . | 57.6 | . | . | 102.2 | / | /
C=CCN([C@H](C(=O)OC)C(C)C)S(=O)(=O)CCNCc1ccccc1 | . | . | . | . | . | . | / | / | /
Cn1nnnc1Sc1ncnc2scc(-c3ccc(F)cc3)c12 | 83 | . | . | 97 | 60 | 78 | 103 | / | /
O=S(=O)(CCSc1nc2ccccc2o1)c1nc2ccccc2s1 | . | . | . | . | 57.2 | 57.0 | / | 70.4 | 90.1
COc1ccc(CCC(=O)N2CCN(S(=O)(=O)c3ccc(OC)c([N+](=O)[O-])c3)CC2)cc1 | / | . | . | . | . | . | / | / | /
NC(=O)C1(N2CCCCC2)CCN(S(=O)(=O)c2cc(Cl)sc2Cl)CC1 | / | . | . | . | . | . | / | / | /
CC[C@]12c3[nH]c4ccccc4c3CCN1C(=O)C(CC(=O)NCc1ccc(OC)c(OC)c1)C[C@@H]2C(=O)N1CCN(C(=O)C2CC2)CC1 (stereo not given in full) | . | . | . | . | . | . | / | / | /
CCC(C)c1ccc(OCc2ccc(C(=O)O)o2)cc1 (stereo not given) | . | . | . | . | . | 55 | / | . | .
COc1ccc(/C=N/NC(=O)c2cccc(NC(C)=O)c2)c(OC)c1 | . | . | . | . | . | . | / | / | /
